The values that follow come from ChEMBL document CHEMBL1201862, “PubChem BioAssay data set” (2004).

SMILES strings stand for the structures. Among all 400,000 compounds or so, about 2,100 (0.53%) were called active. About 14% were inconclusive and are not listed. How the calls were made is not given here. The list comes from a sample in which actives are over-represented; it also holds similar structures and randomly drawn compounds.

For the assay, the target named is Ataxin-2 (Homo sapiens) (UniProt Q99700). As to the kind of experiment: qHTS for Inhibitors of ATXN expression. It is filed as functional.
Chain of Ataxin-2 (Homo sapiens) (Q99700 whole entry): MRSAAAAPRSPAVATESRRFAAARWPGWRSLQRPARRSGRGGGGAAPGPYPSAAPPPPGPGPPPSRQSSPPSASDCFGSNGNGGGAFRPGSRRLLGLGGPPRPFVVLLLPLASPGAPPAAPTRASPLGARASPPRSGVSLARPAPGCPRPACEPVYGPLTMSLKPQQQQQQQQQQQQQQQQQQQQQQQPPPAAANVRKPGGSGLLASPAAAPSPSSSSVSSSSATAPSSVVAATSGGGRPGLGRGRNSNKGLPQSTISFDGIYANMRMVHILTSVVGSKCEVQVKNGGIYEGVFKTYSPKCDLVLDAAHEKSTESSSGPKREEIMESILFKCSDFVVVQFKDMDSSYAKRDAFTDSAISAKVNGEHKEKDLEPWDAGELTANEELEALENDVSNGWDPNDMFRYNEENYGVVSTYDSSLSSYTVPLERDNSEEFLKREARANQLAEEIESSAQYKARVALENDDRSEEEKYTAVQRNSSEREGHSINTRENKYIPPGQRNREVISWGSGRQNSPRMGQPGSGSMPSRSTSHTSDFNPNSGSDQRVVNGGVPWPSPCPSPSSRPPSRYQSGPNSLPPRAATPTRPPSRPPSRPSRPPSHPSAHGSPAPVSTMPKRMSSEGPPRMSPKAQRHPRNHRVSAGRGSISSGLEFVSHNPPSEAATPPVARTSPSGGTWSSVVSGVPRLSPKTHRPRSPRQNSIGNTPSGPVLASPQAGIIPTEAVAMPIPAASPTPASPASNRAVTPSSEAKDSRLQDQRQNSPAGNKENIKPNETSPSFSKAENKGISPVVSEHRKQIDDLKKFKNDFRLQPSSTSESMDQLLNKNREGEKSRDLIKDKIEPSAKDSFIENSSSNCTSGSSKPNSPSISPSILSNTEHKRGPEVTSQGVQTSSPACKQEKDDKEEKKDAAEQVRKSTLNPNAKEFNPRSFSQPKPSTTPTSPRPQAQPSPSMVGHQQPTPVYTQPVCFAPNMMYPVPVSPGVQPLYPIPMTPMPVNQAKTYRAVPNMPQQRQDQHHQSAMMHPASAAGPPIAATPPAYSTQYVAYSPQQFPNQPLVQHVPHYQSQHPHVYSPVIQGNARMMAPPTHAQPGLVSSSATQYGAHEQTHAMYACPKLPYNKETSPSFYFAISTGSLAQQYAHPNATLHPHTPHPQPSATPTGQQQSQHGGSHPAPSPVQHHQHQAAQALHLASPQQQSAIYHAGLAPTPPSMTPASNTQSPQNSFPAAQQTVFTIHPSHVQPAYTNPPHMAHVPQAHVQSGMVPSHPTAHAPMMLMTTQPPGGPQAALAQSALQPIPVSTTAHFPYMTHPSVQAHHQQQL
For the compound `O=c1oc2c3c4c(cc2c2c1CCC2)OCCN4CCC3`, the Potency result is “inactive”.
Regarding `Clc1ccc(/C=C\c2[nH]ccc3c4ccccc4nc2-3)cc1`, the Potency entry is “inactive”.
The value for `COc1cc(/C=C2\CC/C(=C\c3cc(OC)c(O)c(OC)c3)C2=O)cc(OC)c1O` was 28.2 µM (active); that for `CCCCCc1cc(=O)oc2c(C(CCN3CCCC(C)C3)c3ccc(N(C)C)cc3)c(OC)cc(OC)c12` (stereo unspecified) was 22.4 µM (active).
For `CN(CCO)c1nc(NCc2ccccc2)c2cnn(C)c2n1`, the Potency entry is “inactive”.
Regarding `CC1CCN(c2ccc3c(c2)S(=O)(=O)c2cccc(C(=O)NCc4cccc(F)c4)c2C3=O)CC1`, the Potency entry was “inactive”.
Turning to `O=C(CCS(=O)(=O)c1ccccc1)N(CCCN1CCOCC1)c1nc2c(F)cccc2s1`, the Potency is 31.6 µM (active).
The value for `CCN1CCN(Cc2c(O)ccc3c(C)c(-c4ccc(OC)cc4)c(=O)oc23)CC1` was “inactive”; that for `CN(C)c1ccc(N=Nc2nc3ccccc3n2C)cc1` was “inactive”; that for `Cc1cc(NS(=O)(=O)c2ccc(NC(=O)c3cc4cc(Br)ccc4oc3=O)cc2)no1` was “inactive”.
With `Cc1cccc(OCC(O)Cn2ccnc2C)c1` (stereo unspecified), the Potency entry was “inactive”.
For the compound `COc1cc(C(=O)Nc2nc(-c3ccc(Cl)cc3)c(C)s2)ccc1OCC(=O)Nc1ccc(F)cc1`, the Potency was 35.5 µM (active).
Consider `COc1ccc(C(=O)COC(=O)c2cncc(Br)c2)cc1`, for which the Potency entry was “inactive”.
Regarding `CN(C)Cc1c(O)ccc2cc(-c3nc4ccccc4n3C)c(=O)oc12`, the Potency entry is “inactive”.
Consider `CC1=CC(=O)C=C/C1=C(/c1ccc(O)cc1C)c1ccccc1S(=O)(=O)O`, for which the Potency entry is “inactive”.
`Cn1nc(C(=O)OCC(=O)Nc2ccccc2OC(F)F)c2ccccc2c1=O`: the Potency result was “inactive”.
Take `Nc1ccc2cc3ccccc3cc2c1`: the Potency result is “inactive”.
As for `Cc1ccc(NC(=S)N/N=C/c2ccc([N+](=O)[O-])s2)cc1`, the Potency was 39.8 µM (active).
The value for `CCOc1ccc(S(=O)(=O)[N-]c2nc3ccccc3nc2-[n+]2ccc(NC(=O)c3cccs3)cc2)cc1` was “inactive”; that for `Cc1cc(NC(=O)COC(=O)c2cccc(O)c2)no1` was “inactive”; that for `COc1cc(C(=O)Nc2ccc(Br)cc2C(=O)c2cc(OC)c(OC)c(OC)c2)cc(OC)c1OC` was “inactive”.
Turning to `CN(Cc1ccccc1)S(=O)(=O)c1csc(C(N)=O)c1`, the Potency entry was “inactive”.
`CCOC(=O)c1c(-c2ccccc2)nnn1-c1nc(OCC)nc(N2CCCCC2)n1`: the Potency was 39.8 µM (active).
Regarding `COc1ccc(C2C3=C(O)CC(C)(C)CC3=Nc3c2c(=O)n(C)c(=O)n3C)cc1OC` (stereo unspecified), the Potency entry is “inactive”.
With `COc1ccc(-c2csc(/C(C#N)=C/Nc3cc4oc5ccccc5c4cc3OC)n2)cc1`, the Potency entry is “inactive”.
Regarding `Oc1nc2ccccc2nc1-c1c[nH]c2ccccc12`, the Potency entry is “inactive”.
`Cc1nc2nc(-c3ccccc3)cn2nc1C`: the Potency result was “inactive”.
Consider `O=C(/C=C/c1ccc(N2CCC(c3ccccc3)=N2)cc1)c1ccccc1`, for which the Potency result was “inactive”.
For the compound `c1ccc(N/N=C(\Cc2ncc[nH]2)c2ccccc2)cc1`, the Potency entry was “inactive”.
Consider `Nc1nc2nc(-c3cccs3)cc(C(F)(F)F)n2n1`, for which the Potency entry was “inactive”.
The value for `COc1ccc(N2C(=O)CC(Sc3nc[nH]n3)C2=O)c(OC)c1` (stereo unspecified) was 28.2 µM (active); that for `CCCc1c(C(=O)N/N=C/c2c[nH]c3ccccc23)nnn1-c1nonc1N` was “inactive”; that for `CN(C)CCCN(C(=O)c1cccs1)c1nc2cc3c(cc2s1)OCO3` was “inactive”.
Regarding `Cc1c(C#N)c2n(c1C)CCCC(=O)N2`, the Potency result is “inactive”.
Turning to `CCc1ccc2c(CN3CCc4cc(OC)c(OC)cc4C3)cc(=O)oc2c1`, the Potency result is “inactive”.
As to `CC1C/C(=N\NC(=O)c2ccc([N+](=O)[O-])cc2)CC(C)(C)C1` (stereo unspecified), the Potency entry was “inactive”.
As for `Cc1nnc(SCc2cccc3ccccc23)s1`, the Potency entry was “inactive”.
Turning to `CN1/C(=C\C(=O)c2cccc(S(=O)(=O)N3CCCCC3)c2)C(C)(C)c2ccccc21`, the Potency result is “inactive”.
With `COCCCn1c(C(=O)NCCN2CCOCC2)cc2c(=O)n3ccccc3nc21`, the Potency entry is “inactive”.
Consider `CCn1nc(NC(=O)C(C)C)c2cc3cccc(C)c3nc21`, for which the Potency entry is “inactive”.
As to `O=C(C1CCN(c2ncnc3c2nc2n3CCCCC2)CC1)N1CCN(c2ccc(F)cc2)CC1`, the Potency was 22.4 µM (active).
The value for `CCOc1ccc(C(CC(=O)O)NC(=O)C(c2ccccc2)c2ccccc2)cc1OC` (stereo unspecified) was “inactive”; that for `O=C(O)c1cccc(CSc2nnc(-c3cccnc3)o2)c1` was “inactive”; that for `COc1cccc(N(CC(=O)N2CCCCCC2)S(C)(=O)=O)c1` was “inactive”.
As to `Cc1ccccc1NCc1ccc([N+](=O)[O-])s1`, the Potency entry is “inactive”.
Under `O=[N+]([O-])c1ccc(Nc2ccccc2F)nc1` stands “inactive”; under `COc1cc(OC)cc(N2C(=O)CSCC2=O)c1`, “inactive”; under `CN(c1ccccc1)c1ccc(/C=C/[N+](=O)[O-])cc1`, 25.1 µM (active).
For the compound `O=C(Oc1cc(=O)oc2c1c(=O)n1c3c(cccc23)CC1)c1ccccc1`, the Potency entry was “inactive”.
The value for `O=C(COC(=O)COc1cccc2ccccc12)NCC(F)(F)F` was “inactive”; that for `Cc1cc2nc3c(=O)n(CCc4ccccc4)c(=O)[nH]c3nc2cc1N` was “inactive”.
Under `O=C(NC(c1ccccc1)c1ccsc1)C1CCN(CCOc2ccc(Cl)cc2Cl)CC1` (stereo unspecified) stands 39.8 µM (active).
Consider `C=CCc1ccc(O)c(-c2ccc(O)c(CC=C)c2)c1`, for which the Potency is 28.2 µM (active).
As for `CS(=O)(=O)c1ccc(Cl)c(NC(=O)CSc2n[nH]c(-c3cccs3)n2)c1`, the Potency entry is “inactive”.
Under `COc1ccc(CC(=O)Nc2ccc(S(=O)(=O)N3CCN(C)CC3)cc2)cc1` stands “inactive”.
For the compound `CC(C)CC1C(=O)N(Cc2cn(CCC3OCCO3)nn2)CCS(=O)(=O)N1Cc1ccc(-c2ccc(Cl)c(Cl)c2)cc1` (stereo unspecified), the Potency was 39.8 µM (active).
In the case of `O=C(NCc1ccccc1)c1cccc2c1C(=O)c1ccc(/C=C/c3ccccc3)cc1S2(=O)=O`, the Potency result was “inactive”.
In the case of `COc1ccc(C(=O)/C=C/C(=O)N(Cc2ccccc2OC)C(C(=O)NC2CCCCC2)c2ccncc2)c(O)c1` (stereo unspecified), the Potency is 26.7 µM (active).
`O=C1CCn2c1c(O)c1ccccc1c2=O`: the Potency result is “inactive”.
In the case of `COC(=O)c1cc(=O)nc(NN=C2c3ccccc3-c3ccccc32)s1`, the Potency was 14.1 µM (active).
The value for `CCOc1cc(/C=N/Nc2nc(-c3cccc(S(=O)(=O)N4CCCC4)c3)cs2)ccc1O` was 25.1 µM (active); that for `COc1cc(/C=N/Nc2ccccn2)cc(OC)c1O` was “inactive”; that for `Oc1ccc(N=Nc2n[nH]c(-c3ccc(Cl)cc3)n2)cc1` was 35.5 µM (active).
Turning to `COc1ccc(/C=C2/SC(=S)N(CCCC(=O)N3CCN(C)CC3)C2=O)cc1`, the Potency is 17.8 µM (active).
For the compound `O=C(OCCN1C(=O)c2cccc3c(N4CCOCC4)ccc(c23)C1=O)c1ccc(Cl)cc1Cl`, the Potency result was “inactive”.
`CC/C(=C\C1CCCCC1)C(NP(=O)(c1ccccc1)c1ccccc1)c1ccccc1` (stereo unspecified): the Potency was 35.5 µM (active).
As to `O=C(Nc1ccccc1)Nc1ccccc1C(=O)NCCCN1CCOCC1`, the Potency result is “inactive”.
For `CN(Cc1ccc(Cl)cc1)C(=O)CCl`, the Potency is 35.5 µM (active).
As to `Cc1ccc(S(=O)(=O)c2c(C)nn(C(C)(C)C)c2OC(=O)C(C)C)cc1`, the Potency entry was “inactive”.
On to `CCOC(=O)C1CCN(S(=O)(=O)c2ccc3c4c(cccc24)C(=O)N3CC)CC1`, for which the Potency entry is “inactive”.
For the compound `C=CC[C@@H](CC(=O)NCCO)C(=O)N[C@H](COC(=O)[C@@H](CC=C)Cc1ccc(F)cc1)Cc1c[nH]c2ccccc12`, the Potency was 35.5 µM (active).
The value for `COc1ccc(CCN(C)C(=O)c2cc(=O)c3ccccc3o2)cc1OC` was “inactive”; that for `Cn1cnc([N+](=O)[O-])c1S(=O)(=O)c1cccc(Cl)c1` was 8.91 µM (active).
The value for `COc1ccc(-c2[nH]ncc2CNC(C)c2cn(C)nc2C)c(F)c1` (stereo unspecified) was “inactive”; that for `CCC(C)[C@H](N)C(=O)NC[C@H]1CC[C@H](C(=O)N[C@@H](Cc2ccccc2)C(=O)O)CC1` (stereo partly specified) was “inactive”; that for `Nc1ccc(Br)c2cccnc12` was “inactive”.
The value for `COc1ccc(C(=O)OCCOc2ccccc2C(C)=O)c(O)c1` was “inactive”.
In the case of `Cc1cc(NC(=O)CSc2nc3c(cc2C#N)CCCC3)no1`, the Potency entry was “inactive”.
On to `Brc1ccc(C2=CC(c3ccco3)n3ncnc3N2)cc1` (stereo unspecified), for which the Potency entry was “inactive”.
Under `O=C(CCl)N1N=C(c2ccco2)CC1c1cccs1` (stereo unspecified) stands 17.8 µM (active).
Take `CN(C)CCNC(=O)c1cccc(-c2cnc3c(NC=O)cc(-c4cc(F)c(F)c(F)c4)cn23)c1`: the Potency was 25.1 µM (active).
On to `CC(C)(C)c1ccc(SCCc2cccnc2)cc1`, for which the Potency entry was “inactive”.
Under `CN(C)c1ccc(C(C[N+](=O)[O-])c2c(N)n(C)c(=O)n(C)c2=O)c(F)c1C#N` (stereo unspecified) stands 25.1 µM (active); under `CCC(=O)Nc1c(-c2ccccc2)c(=O)c2ccccc2n1C`, “inactive”.
In the case of `COC(=O)c1ccc(CO/N=C/c2ccc(OC)cc2)o1`, the Potency entry was “inactive”.
As for `Cc1ccc(OCC(=O)N(Cc2ccco2)C2CCS(=O)(=O)C2)cc1C` (stereo unspecified), the Potency result was “inactive”.
Under `Oc1ccccc1/C=N/n1c(S)nnc1COc1ccccc1` stands “inactive”; under `O=C(NCCc1cccc(Cl)c1)c1ccc(OC2CCN(Cc3ccccn3)CC2)cc1`, 35.5 µM (active); under `CCOc1ccccc1Oc1c[nH]nc1-c1ccc(OCC(=O)NN)cc1O`, “inactive”.
Take `C[C@]12c3[nH]c4ccc(Cl)cc4c3CCN1C(=O)[C@@H](CC(=O)NCc1cccc(C(F)(F)F)c1)C[C@@H]2C(=O)N1CCCCC1`: the Potency was 35.5 µM (active).
`Cc1c(CCC(=O)NCCc2ccccc2)c(=O)oc2cc(O)ccc12`: the Potency result was “inactive”.
`COc1ccccc1Cc1c(-c2cccc(Cl)c2)nc2ccc(C)cn12`: the Potency is 22.4 µM (active).
On to `O=C(Nc1ccccc1C(=O)Nc1ccccc1C(=O)O)c1ccccc1`, for which the Potency result is “inactive”.
On to `COc1ccccc1C1CCCN1Cc1nc(-c2ccc(C)s2)oc1C` (stereo unspecified), for which the Potency result is “inactive”.
The value for `Cc1cccc(NC(=O)NNC(=O)c2cc3ccccc3cc2O)c1C` was “inactive”.
Turning to `Cc1cc2cc3c(=O)[nH]c(=O)nc-3n(CC(O)C(O)C(O)CO)c2cc1C` (stereo unspecified), the Potency result is “inactive”.
As for `COCc1c(C(=O)N2CCC(N3CCCCC3)CC2)cnn1-c1ncc(C)c(-c2cccs2)n1`, the Potency entry was “inactive”.
Under `Cc1ccc(/C(=N/Nc2nc3ccccc3s2)C2=C(O)c3ccccc3C2=O)cc1` stands “inactive”.
Under `CCN(CC)S(=O)(=O)c1ccc(C(=O)N(c2ccc(C)cc2)C2C=CS(=O)(=O)C2)cc1` (stereo unspecified) stands “inactive”; under `CCCCCc1c(-c2ccccc2F)ncn1CCc1ccccc1OC`, 28.2 µM (active); under `CC1CCN(Cc2cc(=O)oc3cc(O)c(Cl)cc23)CC1`, “inactive”.
